In PubChem BioAssay AID1159580 (chemical genetic matrix, 2015):
Values joined by “and” are separate entries in the source; they are usually repeats but may differ in a detail not shown here. Equal entries are not always repeated. Hit rate of the full screen: of about 5,500 compounds, about 2,000 (36%) were called active. About 18% were inconclusive and are not listed. No stated cut-off is given here; in the data, active means normalized growth mostly below about 0.91 (no sharp cut-off); inconclusive means no clear call, values can overlap the other calls; inactive means mostly above about 0.92. Some of the results follow.

Assay: chemical genetic growth profiling, strain panel (AID 1159580);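 further: tested at 20 µM; growth read once vehicle control cultures reached saturation at 30 °C; 1 = growth at the plate median or of vehicle wells; lower values mean less growth of the strain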
Details: S. cerevisiae deletion strains, growth OD

Measured: normalized growth

CC(C)c1c(O)ccc2c1CCC1[C@@](C)(CO)CCC[C@]21C (stereo partly specified)
inactive: locus YAL013W, strain DEP1, hits give low values 0.978 | locus YAL021C, strain ccr4, hits give low values 1.01 | locus YAL026C, strain drs2, hits give low values 1.01 | locus YAL030W, strain snc1, hits give low values 1.01 | locus YBL061C, strain skt5, hits give low values 1.01 | locus YBR009C, strain hhf1, hits give low values 1.04 | locus YBR021W, strain FUR4, hits give low values 0.945 | locus YBR023C, strain chs3, hits give low values 1.03 | locus YBR171W, strain sec66, hits give low values 1.02 | locus YBR229C, strain ROT2, hits give low values 0.958 | locus YBR231C, strain swc5, hits give low values 1.02 | locus YBR279W, strain paf1, hits give low values 1.02 | locus YCL011C, strain gbp2, hits give low values 1.02 | locus YCL016C, strain dcc1, hits give low values 1.02 | locus YCL029C, strain bik1, hits give low values 0.941 | locus YCL069W, strain vba3, hits give low values 1.02 | locus YCR088W, strain abp1, hits give low values 1.02 | locus YDL005C, strain med2, hits give low values 1.02 | locus YDL035C, strain GPR1, hits give low values 0.964 | locus YDL040C, strain nat1, hits give low values 1.01 | locus YDL074C, strain BRE1, hits give low values 0.834 | locus YDL101C, strain DUN1, hits give low values 0.947 | locus YDL134C, strain PPH21, hits give low values 0.911 | locus YDL185W, strain tfp1, hits give low values 0.975 | locus YDL192W, strain arf1, hits give low values 0.92 | locus YDR001C, strain nth1, hits give low values 1.01 | locus YDR069C, strain doa4, hits give low values 1 | locus YDR101C, strain arx1, hits give low values 0.967 | locus YDR137W, strain rgp1, hits give low values 0.885 | locus YDR150W, strain NUM1, hits give low values 0.983 | locus YDR159W, strain sac3, hits give low values 1.02 | locus YDR195W, strain ref2 1.05 | locus YDR297W, strain sur2, hits give low values 1.02 | locus YDR334W, strain swr1, hits give low values 1.03 | locus YDR335W, strain msn5, hits give low values 1.03 | locus YDR388W, hits give low values 0.957 | locus YDR392W, strain spt3, hits give low values 0.991 | locus YEL003W, strain gim4, hits give low values 1.01 | locus YEL037C, strain rad23, hits give low values 1.02 | locus YEL061C, strain CIN8 (second series), hits give low values 1.03 | locus YEL061C, strain CIN8, hits give low values 0.971 | locus YER015W, strain faa2, hits give low values 1.02 | locus YER016W, strain bim1, hits give low values 1.01 | locus YER110C, hits give low values 0.971 | locus YER111C, strain swi4, hits give low values 1.04 | locus YER155C, strain BEM2 (second series), hits give low values 1.03 | locus YER155C, strain BEM2, hits give low values 0.966 | locus YER167W, strain BCK2, hits give low values 0.949 | locus YFR010W, strain ubp6, hits give low values 1.03 | locus YGL078C, strain dbp3, hits give low values 0.961 | locus YGL167C, strain pmr1, hits give low values 1.01 | locus YGL173C, strain kem1, hits give low values 1.02 | locus YGL227W, strain vid30, hits give low values 1.02 | locus YGL240W, strain doc1, hits give low values 1.01 | locus YGL248W, strain PDE1, hits give low values 0.924 | locus YGL253W, strain hxk2, hits give low values 1.01 | locus YGR078C, strain PAC10, hits give low values 0.889 | locus YGR135W, strain pre9, hits give low values 0.93 | locus YGR252W, strain gcn5, hits give low values 0.88 | locus YHR013C, strain ard1, hits give low values 1.03 | locus YHR027C, strain rpn1, hits give low values 1.03 | locus YHR030C, strain SLT2, hits give low values 1.04 | locus YHR079C, strain IRE1 (second series), hits give low values 0.96 | locus YHR079C, strain IRE1, hits give low values 1.07 | locus YHR094C, strain hxt1, hits give low values 0.958 | locus YHR129C, strain ARP1, hits give low values 0.949 | locus YHR142W, strain chs7, hits give low values 1.01 | locus YHR200W, strain rpn10, hits give low values 0.931 | locus YIL066C, strain RNR3, hits give low values 0.94 | locus YIL073C, strain SPO22, hits give low values 0.871 | locus YIL125W, strain kgd1, hits give low values 0.973 | locus YIR030C, strain dcg1, hits give low values 0.954 | locus YJL092W, strain hpr5, hits give low values 1.01 | locus YJL095W, strain BCK1 (second series), hits give low values 1 | locus YJL095W, strain BCK1, hits give low values 0.811 and 1.03 | locus YJL115W, strain asf1, hits give low values 1.03 | locus YJL129C, strain trk1, hits give low values 0.961 | locus YJL134W, strain LCB3, hits give low values 0.973 | locus YJL154C, strain vps35, hits give low values 1.01 | locus YJL164C, strain tpk1, hits give low values 1.02 | locus YJL166W, strain qcr8, hits give low values 1.01 | locus YJL168C, strain set2, hits give low values 0.957 | locus YJL187C, strain SWE1 (second series), hits give low values 0.918 | locus YJR066W, strain TOR1, hits give low values 1.01 | locus YKL009W, strain mrt4, hits give low values 0.91 | locus YKL068W, hits give low values 0.965 | locus YKL085W, strain MDH1 (second series), hits give low values 0.961 | locus YKL085W, strain MDH1, hits give low values 0.961 | locus YKL160W, strain elf1, hits give low values 1.02 | locus YKL190W, strain CNB1, hits give low values 0.979 | locus YKR026C, strain gcn3, hits give low values 1.02 | locus YKR091W, strain srl3, hits give low values 1.01 | locus YLL001W, strain dnm1, hits give low values 1.01 | locus YLL026W, hits give low values 1.01 | locus YLL041C, strain sdh2, hits give low values 1.03 | locus YLR027C, strain aat2, hits give low values 0.999 | locus YLR058C, strain SHM2, hits give low values 0.944 | locus YLR102C, strain apc9, hits give low values 0.959 | locus YLR113W, strain HOG1, hits give low values 0.996 | locus YLR221C, strain rsa3, hits give low values 1.01 | locus YLR258W, strain gsy2, hits give low values 1.03 | locus YLR268W, strain sec22, hits give low values 0.926 | locus YLR320W, strain mms22, hits give low values 1.01 | locus YLR330W, strain CHS5, hits give low values 0.951 | locus YLR342W, strain FKS1, hits give low values 1.01 | locus YLR357W, strain rsc2, hits give low values 1.08 | locus YLR370C, strain arc18, hits give low values 1.03 | locus YLR371W, strain rom2, hits give low values 0.97 | locus YLR384C, strain iki3, hits give low values 1.03 | locus YML016C, strain PPZ1, hits give low values 0.97 | locus YML032C, strain rad52, hits give low values 0.909 | locus YML120C, strain ndi1, hits give low values 1.02 | locus YML124C, strain tub3, hits give low values 0.959 | locus YMR058W, strain fet3, hits give low values 1.02 | locus YMR078C, strain ctf18, hits give low values 0.928 | locus YMR125W, strain sto1, hits give low values 1.03 | locus YMR129W, hits give low values 1.02 | locus YMR205C, strain PFK2, hits give low values 1.01 | locus YMR223W, strain ubp8, hits give low values 0.914 | locus YMR231W, strain pep5, hits give low values 1.04 | locus YMR307W, strain GAS1, hits give low values 0.7 | locus YNL067W, strain RPL9B, hits give low values 0.939 | locus YNL071W, strain lat1, hits give low values 1.02 | locus YNL183C, strain NPR1, hits give low values 0.994 | locus YNL209W, strain ssb2, hits give low values 1.02 | locus YNL233W, strain BNI4, hits give low values 0.885 | locus YNL248C, strain rpa49, hits give low values 1.04 | locus YNL250W, strain rad50, hits give low values 0.965 | locus YNL271C, strain bni1, hits give low values 0.961 | locus YNL298W, strain CLA4, hits give low values 0.951 | locus YNL322C, strain KRE1 (second series), hits give low values 1.03 | locus YNR049C, strain mso1, hits give low values 1.01 | locus YNR052C, strain pop2, hits give low values 0.92 | locus YOL012C, strain htz1 1.16 | locus YOL147C, strain pex11, hits give low values 0.942 | locus YOR001W, strain rrp6, hits give low values 1.02 | locus YOR061W, strain CKA2, hits give low values 0.964 | locus YOR069W, strain VPS5, hits give low values 0.965 | locus YOR070C, strain gyp1, hits give low values 1.01 | locus YOR080W, strain dia2, hits give low values 1.02 | locus YOR083W, strain WHI5, hits give low values 1.02 | locus YOR106W, strain vam3, hits give low values 1.04 | locus YOR136W, strain idh2, hits give low values 0.966 | locus YOR144C, strain elg1, hits give low values 0.961 | locus YOR231W, strain MKK1, hits give low values 1.03 | locus YOR265W, strain rbl2, hits give low values 1 | locus YOR270C, strain vph1, hits give low values 1.01 | locus YOR290C, strain snf2, hits give low values 1.04 | locus YOR316C, strain cot1, hits give low values 0.956 | locus YPL051W, strain arl3, hits give low values 1.02 | locus YPL055C, strain LGE1, hits give low values 0.887 | locus YPL078C, strain atp4, hits give low values 1.04 | locus YPL106C, strain sse1, hits give low values 1.07 | locus YPL240C, strain hsp82, hits give low values 1.01 | locus YPL256C, strain CLN2, hits give low values 1.08 | locus YPR119W, strain clb2, hits give low values 0.948 | locus YPR141C, strain kar3, hits give low values 0.955 | locus YPR167C, strain met16, hits give low values 0.953 | strain wtn01, hits give low values 0.945
active: locus YDR162C, strain NBP2, hits give low values 0.79 | locus YDR318W, strain mcm21, hits give low values 0.911 | locus YDR502C, strain sam2, hits give low values 0.898 | locus YGL086W, strain mad1, hits give low values 0.898 | locus YKR001C, strain vps1, hits give low values 0.895 | locus YLR039C, strain RIC1, hits give low values 0.443 | locus YLR262C, strain YPT6 (second series), hits give low values 0.842 | locus YLR262C, strain YPT6, hits give low values 0.397 | locus YLR418C, strain cdc73, hits give low values 0.725 | locus YNL307C, strain MCK1, hits give low values 0.885 | locus YOR184W, strain ser1, hits give low values 0.778 | locus YPR163C, strain tif3, hits give low values 0.883
